Here are results for 27 molecules from PubChem BioAssay AID1347076 (National Center for Advancing Translational Sciences (NCATS), 2019).

Structures are written as SMILES. About 13,000 (3.2%) of roughly 400,000 compounds were called active. Where a call stands in place of a potency, no number is given. Not shown: some 18% with an inconclusive outcome. Calls follow the shape of the dose curve; as a rule, active = well fitted cell-killing curve with a large enough effect; inconclusive = small, poorly fitted or top-dose-only effect, or effect the other way; inactive = flat fitted curve, though single readings scatter. The sample as a whole holds a higher share of actives than the screen did.
Potency is read from the fitted curve at half-maximal effect.

The assay is described as follows: qHTS assay for MDR1-selective chemotherapeutics: Primary screen using the drug-selected MDR subline cells KB-V1. Also: nearly all actives have a fitted effect of over 60% in size. Particulars: KB-V1 MDR cells viability, CellTiter-Glo, 72 h; series mostly up to 46.1 µM. In a few lines:
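In this primary screen, KB-V1 cells overexpressing P-gp are incubated with library compounds (lowest to highest concentration) for 72 h at 37 degrees C before a luminescent ATP viability read.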
Background: Quantitative high-throughput screening tests each substance at several concentrations.
Take `CCCCCCC1(C)NC(c2ccc3c(c2)OCO3)=CC(c2ccccc2O)N1` (configuration not stated): the Potency result is “inactive”.

Regarding `COc1ccccc1CNC(=O)c1ccc(N(C)S(=O)(=O)c2ccc(C)cc2)cc1`, the Potency entry is “inactive”.

For `Cc1ccc(S(=O)(=O)N[C@H]2CCC[C@@H]2O)cc1`, the Potency entry is “inactive”.

Regarding `Cc1nnc(-c2ccc(Oc3ccc(C)c(C)c3)c([N+](=O)[O-])c2)o1`, the Potency is 14.6 µM (active).

`Clc1ccc(-c2nnc(SCc3nc4ccccc4s3)o2)cc1`: the Potency result was “inactive”.

Regarding `CCOC1=C2[C@H]([C@H]3C(=O)N(c4ccccc4)C(=O)[C@H]3C1)[C@@H](c1ccccc1)N(S(=O)(=O)c1ccc(C)cc1)[C@H]2c1ccccc1`, the Potency entry is “inactive”.

Take `CC(C)(C)c1ccc(C(=O)NCCC(=O)NCc2ccco2)cc1`: the Potency entry was “inactive”.

As to `COc1ccccc1NC(=O)CSc1nnc(CNC(=O)c2ccccc2F)o1`, the Potency result is “inactive”.

For the molecule `COc1ccc(C(CCN(Cc2ccc(OC)c(OC)c2)C(=O)CCl)c2ccccc2)cc1` (configuration not stated), the Potency was 20.6 µM (active).

For `CN(C(=O)COC(=O)CNC(=O)C12CC3CC(CC(C3)C1)C2)c1ccccc1`, the Potency result was “inactive”.

For the molecule `c1ccc(Cn2nnc3c(NCC4CC4)ncnc32)cc1`, the Potency entry was “inactive”.

For the molecule `O=C(Nc1ccccc1N1CCN(c2ccccc2)CC1)c1cccc(F)c1`, the Potency was 11.6 µM (active).

For `COc1ccc2c(c1)CCc1c(C(=O)Nc3cc(C)ccc3O)noc1-2`, the Potency entry was “inactive”.

With `C[C@@H]1CN([C@@H](C)CO)C(=O)c2cc(Br)cnc2O[C@@H]1CN(C)C(=O)C1CCCCC1`, the Potency entry is “inactive”.

For the molecule `C/C(=N\NC(=O)CSc1nc2ccccc2c(=O)n1-c1ccccc1C)c1cccs1`, the Potency is 2.31 µM (active).

In the case of `COc1ccc(C(=O)c2oc3ccc(Br)cc3c2NC(C)=O)cc1`, the Potency entry is “inactive”.

For `C=CCOC(=O)c1ccccc1C(=O)OCC=C`, the Potency result was “inactive”.

Consider `Cc1cccc(Nc2nc(C)nc(N)c2S(=O)(=O)c2ccccc2)c1`, for which the Potency entry is “inactive”.

For the molecule `Cc1cccc(OCCSc2nc3ccccc3n2CC(=O)N2CCCCC2)c1C`, the Potency entry was “inactive”.

As to `O=C(CSc1ccc(Cl)cc1)NC1CC1`, the Potency entry was “inactive”.

On to `Cc1ccc([C@H]2N[C@]3(CCCN(Cc4ccccc4)C3=O)[C@H]3C(=O)N(Cc4ccccc4)C(=O)[C@@H]23)cc1`, for which the Potency result is “inactive”.

For `CC1(Oc2ccccc2-c2ccno2)CCN(Cc2ccc(-c3ccccc3)o2)C1` (configuration not stated), the Potency entry was “inactive”.

For `Clc1ccc2nc(-c3ccccc3)nc(C(Cl)Cl)c2c1`, the Potency is 3.66 µM (active).

Regarding `O=C(NCc1ccncc1)NC12CC3CC(CC(C3)C1)C2`, the Potency entry is “inactive”.

With `CCOc1ccc(Cl)cc1-c1cc(C(=O)NCc2cccs2)[nH]n1`, the Potency result was “inactive”.

Consider `CCS(=O)(=O)c1ccc2oc(SCC(=O)N3c4ccccc4CC3C)nc2c1` (configuration not stated), for which the Potency is 5.17 µM (active).

As for `CCc1nc2cccnc2n1-c1ccc(CC(=O)Nc2c(C)cccc2C)cc1`, the Potency entry is “inactive”.
